In ChEMBL document CHEMBL3988442, “University of Dundee, Small-Polar-MMV Screening Library” (2021):
Hit rate of the full screen: of about 48,000 compounds, about 13,000 (27%) showed an effect of 50% or more. Some of the results follow.

The compounds below were run on Wolbachia pipientis (assay: Anti-Wolbachia Cell-Based Screen). Conditions: 5 µM.
Type: functional
Parameters: scale not given: in the data most compounds retested in dose-response had high values

Structure (SMILES)	Percent Effect [%]
O=C(O)C1c2nc[nH]c2CCN1Cc1ccc(-c2ccccc2)s1 (stereo unspecified)	-13.4
COC(=O)CC1CCCCN1CC(=O)Nc1cc(F)ccc1F (stereo unspecified)	97.72
CC(C)Cc1noc(CN(C)C2CCS(=O)(=O)C2)n1 (stereo unspecified)	-20.93
CCS(=O)(=O)N1CCOC2(CCCN(c3ccccn3)C2)C1.O=C(O)C(F)(F)F (stereo unspecified)	-10.79
CCOCCNC(=O)c1cc(Br)c2c(c1)OCCO2	-10.75
Cc1ccc(CCCC(=O)N2CC(=O)Nc3cccnc32)s1	-7.748
CCc1cnc(CN(C)C(=O)Nc2cnc3c(c2)c(C)nn3C)s1	-8.075
Cc1nn(C)cc1S(=O)(=O)NCC(c1ccccc1)N1CCCCCC1.Cl (stereo unspecified)	112.3
CC(C)N(CCO)C(=O)C1CCC(=O)N(Cc2ccc(Cl)cc2)C1 (stereo unspecified)	0.7255
COc1cc(/C=C/c2ncc(C(=O)O)s2)cc(OC)c1	4.44
Cc1nc(CCNC(=O)NC2CCN(c3ncccn3)CC2)cs1	9.255
Cc1cccc2c(CCNC(=O)NCCC[S+](C)[O-])c[nH]c12 (stereo unspecified)	21.8
CC(C)(C)c1cc(=O)n2c(n1)SCC(C(=O)NCc1ccccn1)C2 (stereo unspecified)	106.1
CNc1cncc(C2CCCN2C(=O)c2ccc3c(c2)CCC3)n1 (stereo unspecified)	112.1
CC(C)(C)N1CC(C(=O)N2CCN(CCc3ccccc3)CC2)CC1=O (stereo unspecified)	4.322
CC(C)Oc1ncccc1CNC(=O)N1CCC(C(N)=O)C1 (stereo unspecified)	-8.219
CCc1noc(C)c1C(=O)NCc1ccccn1	-15.45
Cc1cnc(N2C[C@@H]3[C@@H](C2)OCC(=O)N3CC(C)C)nc1.O=C(O)C(F)(F)F	-17.14
Cc1nc2c(c(N(C)C)n1)CCN(C(=O)c1sccc1S(N)(=O)=O)C2	-20.97
CCN1CCC(NC(=O)NC2CCOc3ccc(Br)cc32)CC1 (stereo unspecified)	-7.217
COc1ccc(NC(=O)CCSc2ccc3nncn3n2)c(OC)c1	100.6
COC(=O)C1CCN(C(=O)c2cc(Br)ccc2-n2cnnn2)CC1	122.5
Cc1ccc(CN2CC3(CCN(C(=O)C4CC4)CC3)CC2C(=O)O)o1 (stereo unspecified)	-15.03

Structure (SMILES)	Percent Effect [%]
CC(C)Cc1ncc2c(n1)CN(C(=O)c1ccc(CN3CCCC3)o1)C2	8.376
CN(C)c1ncc(-c2cc(C(=O)NCCO)n(CC3CC3)c2)cn1.O=C(O)C(F)(F)F	116.5
CC1CN(C(=O)c2ccnc(-n3cncn3)c2)c2ccccc2S1 (stereo unspecified)	-6.511
Cc1n[nH]c(C)c1NC(=O)C1CCCN(C(=O)NCC(C)C)C1 (stereo unspecified)	113.5
O=C(c1cnccn1)N1CCCC(Cn2cc(C3CC3)nn2)C1 (stereo unspecified)	-22.35
OC1(Cn2ccc3ncccc32)CCN(Cc2cc(F)cc(F)c2)CC1	107.3
CCc1nnc2sc(-c3cc(C(C)C)n[nH]3)nn12	154.2
N#Cc1ccc(NCCC2CCN(CC(F)(F)F)CC2)nc1	-12.29
N[C@@H](C(=O)N1CCN(c2ccccc2Cl)C(=O)C1)c1ccccc1	1.545
Cc1cccc(CN2CCc3onc(CN(C)C)c3C2)n1	101.4
COc1ccccc1C1(CNc2cn[nH]c(=O)c2Cl)CC1	2.708
CCOCC(O)CN1CCN(C(=O)C2CC2)CC1 (stereo unspecified)	3.304
COCCN1CCc2c(CNC(=O)c3nccn3C)cncc2C1.Cl.Cl.Cl	-25.03
Cc1ncc(CNCC(=O)NC2CCCCC2)n1-c1ccccc1	-6.194
CN1CCN(C(=O)c2cccc(OCc3cscn3)c2)CC1	-0.311
O=C(CSC1CCCC1)N1CCN(c2ccc(-n3cncn3)nn2)CC1	20.49
NC(=O)c1ccc(CNC2CCCSC2)cc1 (stereo unspecified)	-4.812
CCc1c(C(=O)N2CCC3(CC(=O)NC3=O)C2)csc1C (stereo unspecified)	4.433
CC1c2ccsc2CCN1Cc1cc2c(cc1O)OCO2 (stereo unspecified)	137.7
CS(=O)(=O)CCC(=O)Nc1cnn(-c2ccccc2Cl)c1	3.918
Cc1ccc(N2CC[C@@H]3[C@@H]2CCN3C(=O)Cc2cccs2)nn1.O=C(O)C(F)(F)F	109.8
CCc1nc(CN2CCCN(C(=O)c3cnc[nH]3)CC2)cs1	-9.99
CCC(NC(=O)C(C)C)c1ccccc1C (stereo unspecified)	112

Structure (SMILES)	Percent Effect [%]
c1ncc(-c2cn(CCSc3cnn[nH]3)nn2)cn1	-12.65
NC(=O)c1cnn2c1NCC(CNCC1(c3ccccc3)CCCC1)C2 (stereo unspecified)	95.13
CCCNC(=O)N1CCN(Cc2cc(C)no2)CC1	1.77
Cn1cccc1C(=O)N1CCCn2nc(CCC(=O)NC3CC3)cc2C1	139.6
COc1ccc(-c2nc(CN3CCCC(OC)C3)c(C)o2)c(F)c1 (stereo unspecified)	6.893
Cc1cc(NC(=O)CCN2CCCC2Cn2cncn2)no1 (stereo unspecified)	7.653
CC(C)OC[C@H]1CCC[C@]12CN(S(=O)(=O)c1cccs1)CCO2	-17.54
CSCCC(NC(=O)c1ccc2ccccc2n1)C(=O)NC1CC1 (stereo unspecified)	3.734
COC(=O)N1CCCCC1C(=O)N1CCCN(c2ccnc(C)c2)CC1 (stereo unspecified)	2.606
O=S(=O)(N1CCOCC1)N1CCCC(c2ccccn2)C1 (stereo unspecified)	113
COc1ccc(-c2noc(C3CCS(=O)(=O)C3)n2)cc1OC (stereo unspecified)	-2.853
COc1ncnc2c1CCN(C(=O)NCc1cccc(F)c1)CC2	-12.16
Cn1c(SCc2noc(-c3ccsc3)n2)nnc1C1CCS(=O)(=O)C1 (stereo unspecified)	-1.02
Cc1cc(CNC(=O)Cc2cccs2)ccc1S(C)(=O)=O	-11.25
COCCN1C(=O)[C@]2(CC[C@@H]3CN(C(=O)NC(C)C)C[C@@H]32)N=C1C	32.84
COCCNC(=O)c1ccc(NCc2c(C)noc2C)cc1Cl	99.6
CCS(=O)(=O)N1CCc2cc(C(=O)N(C)C)c(NCC3CC3)nc2CC1	112.1
CS(=O)(=O)N1C[C@H]2CCCN(Cc3ccsc3)[C@H]2C1.O=C(O)C(F)(F)F	-0.02998
Cc1noc(CN(Cc2ccc3c(c2)OCO3)C2CCCC2)n1	3.676
CC(C)n1ncc2c1NC(=O)CC21C(=O)Nc2c(Cl)cccc21 (stereo unspecified)	-6.68
CCN(Cc1nc(COC)no1)Cc1ccccc1OCC(=O)O	10.36
CCOCCN1CCN(CC(O)c2cc(Cl)ccc2Cl)CC1 (stereo unspecified)	18.57
Cn1nc(CNC(=O)c2ccc3nsnc3c2)c2c1CCOC2	120.7

Structure (SMILES)	Percent Effect [%]
COc1ccc(NC(=O)CSc2nncn2-n2cccc2)c(OC)c1	89.78
CN(Cc1cncs1)C1CCN(C(=O)OC(C)(C)C)CC1	3.797
Cc1ccc(N2CCCC(NCc3ccc(Cl)o3)C2)nn1 (stereo unspecified)	93.48
CCC(=O)N1CCC(c2nc3ccc(NC(C)C)cn3n2)CC1	-7.587
CN(Cc1nc(Cc2cccc(F)c2)no1)C1CCOCC1	108
O=C(O)C(F)(F)F.OCCOCc1ncn2c1CN(Cc1cccs1)CCC2	0.3209
FC(F)(F)CN1CCC(CNc2nc3ccccc3o2)C1 (stereo unspecified)	19.02
COCCN(C)c1ccc(NCc2cscn2)nc1	1.249
O=C(C1CCS(=O)(=O)CC1)N1C[C@H]2CC[C@@H]1CN(Cc1ccccc1)C2	-12.98
CCc1noc(C)c1C(=O)N1CCCN(Cc2csc(C)n2)CC1	18.09
Cn1cc(CCCNC(=O)NCC(O)c2ccsc2)cn1 (stereo unspecified)	-8.721
CCc1n[nH]c(C2CN(C(=O)CCn3ccccc3=O)CCO2)n1 (stereo unspecified)	105.3
Cc1nc(CNC(=O)NC2CCCN(c3ncccn3)C2)cs1 (stereo unspecified)	115.1
CCc1csc(C2CCCN(C(=O)c3ccc4[nH]nnc4c3)C2)n1 (stereo unspecified)	100.2
CC(=O)c1ccc(CN2C[C@@H](CN3CCC(O)CC3)[C@@H](CO)C2)cc1	-12.65
CC(C)O[C@H]1CN(Cc2cnc3c(-c4ccccc4)cnn3c2)C[C@@H]1O	3.276
c1ccc(CNC[C@H]2Cn3ccnc3CO2)cc1	-10.94
CCc1ncnc2c1CCN(CC(=O)N(C)C)CC2.O=C(O)C(F)(F)F	107.9
Cc1cc(C)c(S(N)(=O)=O)cc1C(=O)NCC1Cc2ccccc2O1 (stereo unspecified)	-3.139
Cc1cc(C)n(Cc2cccc(C(=O)NCCN3CCOCC3)c2)n1	-2.99
CNc1cncc(C2CCCN2C(=O)c2ccc3c(c2)OCCO3)n1 (stereo unspecified)	121
CC(C)(C)C(=O)NCCC(=O)NS(=O)(=O)c1cccc(C#N)c1	-5.738
